Screening data (PubChem)
GAA glycogen mod – GAA glycogen-cleavage inhibition or activation; Potency, µM (series often up to 76.4 µM), inactives show at the highest dose activity change, negative = inhibition, hits mostly inhibitors; AID 2100; recombinant GAA, glycogen substrate, Amplex Red glucose oxidase fluorescence; 0.38% of 300,000 active;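 further: potency means the concentration at half of the fitted maximal effect; 0% = full enzyme reaction and -100% = no-enzyme basal signal; the screen sought inhibitors and activators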
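Recombinant enzyme (4 nM final) with compounds titrated up to 77 uM and bovine liver glycogen (30 ug) in citrate pH 5.0, 0.01% Tween-20, 37 C 40 min. Released glucose detected by Amplex Red/glucose oxidase (Ex 573/Em 610); AC50 from Hill fits.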
GAA spleen mod – lysosomal alpha-glucosidase (human) modulation | Potency, µM (highest dose often 79.9 µM), inactives show at the highest dose activity change, negative = inhibition, actives largely listed as inhibitors | human spleen homogenate, 4-MU-alpha-glucoside fluorescence | 0.006% of 240,000 active | AID 2112;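 further: potency means the concentration at half of the fitted maximal effect; 0% = enzyme with vehicle and -100% = no enzyme basal signal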
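Human spleen homogenate (1 ug) with 4-methylumbelliferyl-alpha-D-glucopyranoside (1 mM final) in 50 mM citrate/phosphate pH 5.0, 0.01% Tween-20; 40 min at 37 C. Stopped at pH 10; 4-MU fluorescence Ex 365/Em 440 nm; AC50 by Hill fit.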
N370S GC mod – inhibitors or activators of N370S glucocerebrosidase for Gaucher disease. N370S GC spleen homogenate, 4MU-glucoside fluorescence. P04062. AID 2101. 0.092% of 330,000 active. Potency, µM (highest dose often 59.4 µM), for the others: at the highest dose activity change, negative = inhibition, usual class: inhibitors;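 further: potency means the concentration at half of the fitted maximal effect; 0% = full enzyme activity and -100% = no enzyme basal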
GAA inhib – inhibitors of human lysosomal alpha-glucosidase; P10253; 0.005% of 200,000 active; Potency, µM (doses to about 76.9 µM), for the others: at the highest dose activity change, negative = inhibition, hits mostly inhibitors; purified human GAA, 4-MU-alpha-glucoside fluorescence; AID 1466;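 further: potency means the concentration at half of the fitted maximal effect; plate controls were uninhibited enzyme wells for no effect and no-enzyme background for full effect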
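Compounds are titrated up to 77 uM against 4 nM human enzyme. Substrate 4-methylumbelliferyl-alpha-D-pyranoside (400 uM) reacts 20 min at room temperature in pH 5.0 buffer; liberated 4-methylumbelliferone is read at 440 nm.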
GLA spleen mod – inhibitors or activators of human alpha-galactosidase in spleen homogenate. P06280. human spleen homogenate, 4MU-alpha-Gal fluorescence, 40 min. Potency, µM (doses to about 80 µM), for the others: at the top dose activity change, negative = inhibition, usual class: inhibitors. 0.008% of 240,000 active;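 further: potency means the concentration at half of the fitted maximal effect; 0% = enzyme with vehicle and -100% = no enzyme basal signal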
Target sequence (P06280 32-429 limits assumed): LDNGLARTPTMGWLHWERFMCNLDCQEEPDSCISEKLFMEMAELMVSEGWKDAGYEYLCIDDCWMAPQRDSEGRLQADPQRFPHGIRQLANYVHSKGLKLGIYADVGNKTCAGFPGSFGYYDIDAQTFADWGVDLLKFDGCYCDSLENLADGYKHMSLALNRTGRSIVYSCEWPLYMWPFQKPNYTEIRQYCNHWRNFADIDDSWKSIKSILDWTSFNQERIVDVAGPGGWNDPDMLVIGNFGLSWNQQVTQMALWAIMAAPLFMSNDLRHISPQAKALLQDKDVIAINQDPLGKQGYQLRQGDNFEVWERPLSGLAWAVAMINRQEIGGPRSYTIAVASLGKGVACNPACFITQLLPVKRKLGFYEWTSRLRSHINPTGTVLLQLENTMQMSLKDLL
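Inhibition or activation of alpha-galactosidase in human spleen homogenate is scored by 4-MU fluorescence after 40 min at 37C, pH 5.0, with 1 mM substrate. AC50s come from concentration-response fitted to the Hill equation.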
GLA inh pH 4.5 – alpha-galactosidase A (human) inhibition, pH 4.5; activity change, negative = inhibition, % at 105 µM; 230,000 tested, under 10 active; purified enzyme, 4-MU-alpha-Gal fluorescence, pH 4.5; AID 1467;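 further: 0% = full activity with enzyme and -100% = basal without enzyme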
* = called active by the depositor; ? = inconclusive; · = no result given; ! = a repeat was not active; [ ] = remark or other dose. A selection: hits, their analogues and other compounds. The true share with any hit is near 0.41%. The call rests on the fitted dose curve; in most records, active means well fitted curve in the direction sought with a large enough effect; inconclusive means small, poorly fitted or top-dose-only effect, or another doubt; inactive means no such curve, though single readings can be large; an effect the other way counts as inactive or inconclusive.

SMILES	GAA glycogen mod	GAA spleen mod	N370S GC mod	GAA inhib	GLA spleen mod	GLA inh pH 4.5
Cc1ccc(-n2c(=O)c3ccc(C(=O)NCc4ccco4)cc3n(Cc3ccccc3C#N)c2=O)cc1	32µM*!	-8%	-9%	4%	5%	-4
COc1ccc(NCC(=O)Nc2ccc(Br)cc2F)c(OC)c1	40µM*	3%	3%	2%	-7%	0
C=CCc1ccc(O)c(-c2ccc(O)c(CC=C)c2)c1	35µM*	-11%	-10%	·	-20%	-3
CCc1ccc(NC(=S)N(CCCN2CCOCC2)Cc2ccco2)cc1	-10%	-3%	-20%	5%	-4%	-1
CC1(C)C(c2cccs2)=[N+]([O-])C2(CCCCC/C2=N\NC(N)=S)N1O (stereo unspecified)	18µM*	-2%	4%	4%	-1%	4
COc1ccc(CN2CCNC(=O)C2CC(=O)NC2CCCCC2)c(OC)c1 (stereo unspecified)	-2%[76.3 µM]	·	-22%	·	·	·
CC(=O)Nc1ccc(SCC(=O)OCC(=O)NC(=O)NC2CCCC2)cc1	-10%	-14%	3%	1%	-2%	3
CCOc1cc(CNc2ccc(N(C)C)cc2)cc(Br)c1OCC(=O)NC(C)(C)C	20µM*	-6%	-8%	?	-19%	-27
O=C1CC(N(O)c2ccccc2)C(=O)N1c1ccc(Cl)c(Cl)c1 (stereo unspecified)	?	-9%	7%	·	2%	-1
Cc1cc(C(=O)COc2cccnc2[N+](=O)[O-])c(C)n1Cc1ccco1	-1%	-1%	4%	2%	-4%	-4
COc1ccc(/C=N/Nc2cc(C)nc(N3CCOCC3)n2)c(OC)c1	-21%	1%	-4%	·	6%	-5
Cc1oc2c(O)c(O)ccc2c(=O)c1-c1cnn(-c2ccccc2)c1	5.6µM*	-13%	7%	-15%	10%	2
CC(C)N=c1scc(-c2ccco2)n1/N=C/c1ccc(O)c(O)c1	7.1µM*	-2%	-14%	-13%	-9%	-6
CCCCSc1nnc(NC(=O)CCc2ccccc2)s1	-19%	-5%	·	0%	0%	-4
COc1ccc(NC(=O)CN(C)C(=O)CC2CCCC2)cc1	·	·	-1%	·	·	·
Oc1ccc(-c2nc3ncccn3c2Nc2ccc3c(c2)OCCO3)cc1	25µM*	-12%	·	-7%	-7%	0
CCOc1ccccc1CNc1ccc(O)cc1	?	4%	5.6µM*	-4%	5%	-2
C#CCOCCOCCOCCNc1nc(N2CCN(C(=O)CCCCCCCCCCNC(=O)[C@H](CO)n3cc(CCCCCN)nn3)CC2)nc(N2CCN(C(=O)CCCCCCCCCCNC(=O)[C@H](CCCN=C(N)N)n3cc(C[C@@H](C)CC)nn3)CC2)n1	·	·	13µM*	·	·	·
COc1cccc(NC(=S)NNC(=O)C(C)n2nc(C)c([N+](=O)[O-])c2C)c1 (stereo unspecified)	10µM*	9%	15%	0%	15%	3
CCOc1ccc(-n2c(-c3ccc(C)cc3)nc3c(cnn3-c3ccccc3)c2=O)cc1	-2%[76.3 µM]	·	·	·	·	·
O=C1/C(=C\c2ccc(O)c(O)c2)C(c2ccccc2)=NN1c1ccccc1	4µM*	-2%	4%	4%	2%	-1
O=C(OCCN=C1NS(=O)(=O)c2ccccc21)C1CC(=O)N(c2ccc3ccccc3c2)C1 (stereo unspecified)	-2%	-5%	3.5µM*	?	3%	-3
COC(=O)c1cc(Oc2ccc(C(=O)OC)cc2N)cc(C(=O)OC)c1	-8%	-3%	3%	4%	-2%	0
Cc1ccn2c(Nc3ccc4c(c3)OCO4)c(-c3ccco3)nc2c1	5µM*	·	·	·	·	·
COc1cccc(NC(=O)C(=O)NCc2ccncc2)c1	-2%	8%	12%	10%	-2%	4
SMILES	GAA glycogen mod	GAA spleen mod	N370S GC mod	GAA inhib	GLA spleen mod	GLA inh pH 4.5
CN1CCc2c(n(CC(O)CNCc3ccccc3)c3ccccc23)C1=O (stereo unspecified)	?	-6%	4%	-18%	-9%	2
C/C(CC(=O)Nc1ccc(F)cc1)=N\NC(=O)Cc1csc(N)n1	-10%	-6%	1%	-3%	-3%	-10
Cc1c(NC(=S)N/N=C/c2ccc(O)cc2)c(=O)n(-c2ccccc2)n1C	7µM*	-18%	9%	?	-5%	-8
O=C1NN(c2ccc(F)c(Cl)c2)C(=O)/C1=C\c1cccc(OC(=O)c2cccs2)c1	?	4%	-9%	-2%	8%	1
COc1ccc(NC(=S)NNC(=O)c2cccnc2)cc1OC	4µM*	-6%	-10%	-7%	7%	2
Cc1cc(=O)[nH]c(N/N=C/c2c[nH]c3ccccc23)n1	-26%	0%	-1%	-19%	-1%	1
COc1ccc2[nH]cc(CCNc3nc(-c4ccc(N(C)C)cc4)nc4ccccc34)c2c1	·	2%	?	·	23%	·
Cc1ccccc1-c1nccc(Nc2ccc(F)cc2)n1	·	-5%	20µM*	·	-8%	·
CCOC(=O)c1c(OCC)[nH]c2c1cc(O)c1ccccc12	25µM*	5%	?	-2%	6%	2
O=C(c1cccc2ccccc12)N1CCCCC1	-8%[76.3 µM]	·	-2%	·	·	·
COc1ccc(CC(=O)N(Cc2cc3cc(OC)ccc3[nH]c2=O)C(C)C)cc1	5%	1%	11%	7%	7%	4
C=CCn1c(SCC(=O)NC2CCCC2)nc2scc(-c3ccco3)c2c1=O	2%	-7%	13µM*	-7%	-7%	3
COCCCNC(=S)N/N=C/c1ccc(O)cc1	32µM*	11%	-18%	-1%	12%	-1
COCCCNC(=S)NNC(=S)Nc1ccc(F)cc1F	16µM*	0%	13%	1%	4%	-3
COc1ccc(COC(=O)c2cc([N+](=O)[O-])ccc2N2CCOCC2)cc1F	·	·	0%	·	·	·
CCOc1cc2[nH]c(=O)n(CCC(=O)NCCc3ccc(OC)c(OC)c3)c(=O)c2cc1OCC	3%	-4%	9%	3%	-3%	4
Cc1cccc(Nc2c([N+](=O)[O-])c(=O)n(C)c3ccccc23)c1	10%	-9%	6%	0%	-4%	-1
CCCc1cc(Nc2c(C)n(C)n(-c3ccccc3)c2=O)n2c(nc3ccccc32)c1C#N	14µM*	-2%	-7%	?	10%	-18
O=C(c1cccc2cccc(O)c12)N1CCCCC1	25µM*	2%	-10%	5%	7%	0
Cc1ccc(N2C(=O)C3Sc4[nH]c(=O)sc4C(c4ccccc4)C3C2=O)cc1 (stereo unspecified)	31µM*	1%	11%	4%	1%	5
